Rows were chosen to be rich in hits. Some 4% of all compounds tested hit in one or more screens of this group.
MITF TRPM1 inh: reduces MITF-dependent TRPM1 promoter luciferase signal; SK-MEL-5 TRPM1 promoter luciferase, 24 h; inhibition, % at 12.5 µM; hit rate 0.83% among 330,000;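 active = mean inhibition across replicates of 60% or more, whatever share of single replicates reaches that level; inconclusive = some that reach 60%, reason not given; inactive = mean inhibition across replicates below 60%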
esBAF inh: inhibitors of esBAF chromatin remodeling in mouse ES cells | reporter increase, % at 12.5 µM | hit rate 2% among 350,000 | Bmi1-luciferase knock-in reporter, 24 h; 100% = twice the neutral-well signal; in the data active = activation above about 40%; inconclusive = no clear call, values can overlap the other calls;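 also: 0% = median of the plate's neutral control wells and 100% = double that signal; a rise in the Bmi1 reporter signal indicates esBAF inhibition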
Wnt bcat act: activates Wnt/beta-catenin signaling in a reporter cell assay | activator, plate reader | activation, % at 9.35 µM | hit rate 1.2% among 300,000 | AID 743398; in the data active = activation above about 30%, passing the limit was not always enough; inconclusive = no clear call, values can overlap the other calls;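 also: 0% = neutral control wells and 100% = positive control wells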
EWS-Fli inh: blocks EWS/Fli oncoprotein-driven transcription; AID 651661; inhibition, % at 12.6 µM; hit rate 0.67% among 350,000; A673 NR0B1-luciferase reporter, viability-normalised;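 active = mean inhibition of at least 50% after viability correction, with every replicate also passing that limit; inconclusive = mean reaches 50% but only one of two replicates passes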;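 also: firefly luciferase signal divided by Alamar Blue viability fluorescence both relative to DMSO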
MITF act: increases MITF-driven TRPM1 promoter luciferase signal; SK-MEL-5 TRPM1-promoter luciferase, 24 h; % of positive control, neutral wells = 0; activation, % at 12.5 µM; hit rate 0.75% among 300,000; AID 588334;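 active = mean activation of at least 80% with every replicate also reaching 80%; inconclusive = mean reaches 80% but some replicate falls short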;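 also: 0% = neutral control wells and 100% = parthenolide positive control wells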
PAX8 inh HTS: PAX8 transcriptional activity inhibition | AID 652154 | hit rate 1.2% among 360,000 | inhibition, % at 12.6 µM | RMG-I TPO-luciferase reporter, SteadyGlo, 24 h;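 active = mean replicate inhibition at least 60% with every replicate also reaching 60%; inconclusive = only one of the two criteria is met; inactive = mean below 60% and not all replicates reaching 60%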;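 also: luciferase light reporting Pax8 driven TPO promoter activity; plate controls were median of neutral control wells for no effect and mitoxantrone controls for full effect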
An asterisk follows results filed as active; ? = inconclusive; . = no result given.

SMILES	MITF TRPM1 inh	esBAF inh	Wnt bcat act	EWS-Fli inh	MITF act	PAX8 inh HTS
CC1CCc2nc3sc4c(c3c(N)c2C1)CCCC4 (centres undefined)	-57	.	45*	.	58	-146
N#C/C(=C\c1cccs1)C(=O)NCC1CCCO1 (centres undefined)	-60	18	39*	.	.	-29
CC(=O)N(C)C[C@@H]1Oc2cc(-c3cccnc3)ccc2S(=O)(=O)N([C@@H](C)CO)C[C@@H]1C	.	1	.	9	.	-25
Brc1ccc2nc(-c3c[nH]c4ccccc34)cn2c1	-63	-29	8	-86	63	-153
O=C(COc1ncnc2ccccc12)c1ccc2c(c1)OCCO2	-53	14	20	.	60	.
Cc1nnsc1S(=O)c1ccc(Cl)cc1 (centres undefined)	9	-3	-2	17	-12	7
C[C@H]1CCCCO[C@H](CN(C)C(=O)c2ccccc2)[C@@H](C)CN([C@@H](C)CO)C(=O)c2cc(NS(=O)(=O)c3ccc(F)cc3)ccc2O1	.	-2	.	4	.	28
O=C(C[C@@H]1C=C[C@@H](NC(=O)C2CCC2)[C@H](CO)O1)NCc1ccncc1	.	-4	.	4	.	-29
O=C(Nc1ccc(Cl)cn1)c1ccc(COc2ccccc2Br)o1	-54	88*	1	1	52	-68
CCCCCc1ccc(OCCCC[n+]2ccccc2)c(CCCCC)c1	87*	.	.	.	-88	.
COC(=O)c1oc2ccccc2c1NC(=O)c1ccccc1O	17	-5	0	2	-18	50
C[C@H]1CN([C@@H](C)CO)C(=O)c2cccc(NS(=O)(=O)c3ccc(Cl)cc3)c2O[C@H]1CN(C)Cc1ccc(Cl)c(Cl)c1	.	-7	.	0	.	11
O=C1C(Nc2ccccc2)=C(N2CCCCC2)C(=O)c2ccccc21	75*	-67	.	.	-73	.
Oc1c(Br)cc(Br)cc1/C=N/Nc1ccc(Cl)nn1	66*	-62	0	16	-63	-11
COc1ccccc1OCC(=O)N/N=C/C=C/c1ccc([N+](=O)[O-])o1	76*	.	69*	13	-75	42
CO[C@@H]1CN(C)C(=O)c2ccc(NC(=O)Nc3cccc(F)c3)cc2OC[C@H](C)N(C(C)=O)C[C@@H]1C	.	4	.	0	.	.
Cc1nc(-c2cc(-c3ccc(Cl)cc3)no2)cs1	-8	.	36*	-73	10	-169
COc1cccc(-c2ccc3c(c2)[C@H]2[C@H](CCN2C(=O)c2ccccc2F)[C@H](CO)N3C)c1	.	15	.	0	.	85*
O=[N+]([O-])c1ccccc1/C=C/c1ccncc1	.	.	.	-19	.	-20
COc1cccc(OCCSc2nc(N)cc(N)n2)c1	-19	55*	.	.	.	.
CC(C)CN(C(=O)COC(=O)c1ccc([N+](=O)[O-])s1)c1c(N)n(Cc2ccccc2)c(=O)[nH]c1=O	60*	-4	2	-3	-61	-2
Cc1ccc(/C=C2/C(=O)ON=C2c2ccccc2)o1	71*	.	3	22	.	-14
CNC[C@@H]1OCCCC[C@@H](C)Oc2ccc(NS(=O)(=O)c3ccccc3)cc2C(=O)N([C@H](C)CO)C[C@@H]1C	.	-12	.	-2	.	-22
C[C@H]1CN([C@@H](C)CO)C(=O)c2cc(NC(=O)Nc3cccc4ccccc34)ccc2O[C@@H]1CN(C)Cc1ccc(C(=O)Nc2ccccc2N)cc1	.	-1	.	17	.	.
CN(C)/C=N/C(=S)Nc1ccc(Cl)c(Cl)c1	-40	63*	9	-66	41	-112
SMILES	MITF TRPM1 inh	esBAF inh	Wnt bcat act	EWS-Fli inh	MITF act	PAX8 inh HTS
Nc1cc2c(cc1Cl)-c1ccccc1C2=NO	-51	52*	-3	-101	55	-202
COc1ccc2oc(=Nc3ccccc3)c(-c3nc4ccccc4[nH]3)cc2c1	-11	.	44*	.	12	-98
CCOC(=O)/C(C#N)=C/c1cc(C)n(-c2ccc(C)cc2)c1C	-85	17	.	.	93*	.
COCCNC(=O)CSc1nc2ccc(N3CCOCC3)cc2c(=O)n1Cc1ccc(OC)cc1	-43	78*	.	.	.	.
CC(=O)N(C)C[C@H]1Oc2cc(-c3ccncc3)ccc2S(=O)(=O)N([C@@H](C)CO)C[C@H]1C	.	-1	.	-7	.	.
Cc1cc(C)c2c(N)c(C(=O)Nc3ccc([N+](=O)[O-])cc3)sc2n1	-94	?	16	-117	101*	-165
Cc1ccc(/C=N/NC(=O)c2cc(-c3ccncc3)nc3ccccc23)o1	29	-10	-3	.	-28	27
CC(C)NC(=O)N(C)C[C@@H]1Oc2ccc(NC(=O)Cc3cn(C)c4ccccc34)cc2CC(=O)N([C@H](C)CO)C[C@H]1C	.	-2	.	.	.	14
COc1ccc(N(C(=O)c2ccc(S(=O)(=O)N3CCCC3)cc2)C2C=CS(=O)(=O)C2)cc1 (centres undefined)	11	6	40*	0	-10	1
Cc1nn(-c2ccccc2)c(C)c1NC(=O)COC(=O)c1ccccc1	2	-2	3	-2	-4	-1
CN(C)CCNc1ncnc2c1sc1nc(N3CCOCC3)c3c(c12)CC(C)(C)SC3	77*	-16	-9	.	.	48
CCCOc1ccc(/C=N/Nc2ccccc2[N+](=O)[O-])c(O)c1	57	.	-2	23	-55	-111
COc1ccc(N2CCN(C(=O)COC(=O)[C@@H](NC(=O)OCc3ccccc3)C(C)C)CC2)cc1	9	-6	-2	6	-7	13
COc1ccc(-c2ccc(SCC(=O)NC3CCCC3)nn2)cc1	.	32	11	-46	.	-33
CC1(C)CNC(=O)c2sc(N3CCCCC3)nc2C1	-20	15	.	.	.	.
CCOc1ccc(C2C(C(=O)c3ccco3)=C(O)C(=O)N2CCCn2ccnc2)cc1 (centres undefined)	-9	54*	26	.	13	-37
CN1c2ccc(-c3cccc(C#N)c3)cc2[C@H]2[C@H](CCN2C(=O)NC2CCCC2)[C@@H]1CO	.	.	.	2	.	6
COc1ccc2c3c([nH]c2c1)[C@H](CO)N(C(=O)Nc1ccc(F)cc1)CC31CCN(C(=O)Nc2ccc3c(c2)OCO3)CC1	.	.	.	-6	.	.
O=C(O)COc1ccc(-c2nccc(-c3ccccn3)n2)cc1	45	-73	0	53*	-42	-2
C=C(C)c1nc(Oc2ccccc2)nc(Oc2ccccc2)n1	?	.	-2	42	-62	97*
C[C@H]1CN([C@@H](C)CO)C(=O)c2cc(Br)cnc2O[C@@H]1CN(C)C(=O)Nc1ccc(F)cc1	.	3	.	27	.	7
CCOc1ccccc1CNC(=O)C1CCCN(c2nnc(C)c3c(C)n(-c4ccccc4)nc23)C1 (centres undefined)	81*	-34	2	63*	-81	81*
